Test results from ChEMBL document CHEMBL1961873, “Compounds: GSK PKIS; Assays: Nanosyn kinase panel” (2012).
“And” between values parts separate entries of the source, which are not always exact repeats. Equal entries are not always repeated.

Key:
[1] = target: Sphingosine kinase 1 (Homo sapiens) (UniProt Q9NYA1); conditions: at 1 µM;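 note: mean SPHK1 inhibition value reported from the GSK PKIS kinase panel screen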
[2] = target: T1, Sphingosine kinase 2 (Homo sapiens) (UniProt Q9NRA0); conditions: at 0.1 µM
T1 sequence (whole entry): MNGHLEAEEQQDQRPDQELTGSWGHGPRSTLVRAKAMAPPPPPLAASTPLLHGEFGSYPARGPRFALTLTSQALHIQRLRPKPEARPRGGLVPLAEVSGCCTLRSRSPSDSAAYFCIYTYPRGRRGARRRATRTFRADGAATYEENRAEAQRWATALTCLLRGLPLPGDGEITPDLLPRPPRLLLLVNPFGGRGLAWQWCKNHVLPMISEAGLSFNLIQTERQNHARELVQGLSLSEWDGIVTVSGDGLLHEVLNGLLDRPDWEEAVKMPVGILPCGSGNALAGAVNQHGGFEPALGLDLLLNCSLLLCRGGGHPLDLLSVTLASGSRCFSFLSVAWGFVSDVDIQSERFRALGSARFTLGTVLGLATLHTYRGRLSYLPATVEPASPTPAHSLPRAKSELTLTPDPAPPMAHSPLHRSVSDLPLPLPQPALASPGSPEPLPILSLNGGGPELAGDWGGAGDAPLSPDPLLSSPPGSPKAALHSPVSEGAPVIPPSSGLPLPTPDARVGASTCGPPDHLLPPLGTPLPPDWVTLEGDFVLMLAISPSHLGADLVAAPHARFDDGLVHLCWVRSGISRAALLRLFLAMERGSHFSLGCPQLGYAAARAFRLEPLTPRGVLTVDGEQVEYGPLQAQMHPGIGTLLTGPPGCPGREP

[3] = target: T1, Sphingosine kinase 2 (Homo sapiens); conditions: at 1 µM
[4] = target: Casein kinase II subunit alpha (Homo sapiens) (UniProt P68400); conditions: at 0.1 µM
[5] = target: Casein kinase II subunit alpha (Homo sapiens) (UniProt P68400); conditions: at 1 µM
[6] = target: T2, Inhibitor of nuclear factor kappa-B kinase subunit alpha (Homo sapiens) (UniProt O15111); conditions: at 0.1 µM
T2 sequence (whole entry): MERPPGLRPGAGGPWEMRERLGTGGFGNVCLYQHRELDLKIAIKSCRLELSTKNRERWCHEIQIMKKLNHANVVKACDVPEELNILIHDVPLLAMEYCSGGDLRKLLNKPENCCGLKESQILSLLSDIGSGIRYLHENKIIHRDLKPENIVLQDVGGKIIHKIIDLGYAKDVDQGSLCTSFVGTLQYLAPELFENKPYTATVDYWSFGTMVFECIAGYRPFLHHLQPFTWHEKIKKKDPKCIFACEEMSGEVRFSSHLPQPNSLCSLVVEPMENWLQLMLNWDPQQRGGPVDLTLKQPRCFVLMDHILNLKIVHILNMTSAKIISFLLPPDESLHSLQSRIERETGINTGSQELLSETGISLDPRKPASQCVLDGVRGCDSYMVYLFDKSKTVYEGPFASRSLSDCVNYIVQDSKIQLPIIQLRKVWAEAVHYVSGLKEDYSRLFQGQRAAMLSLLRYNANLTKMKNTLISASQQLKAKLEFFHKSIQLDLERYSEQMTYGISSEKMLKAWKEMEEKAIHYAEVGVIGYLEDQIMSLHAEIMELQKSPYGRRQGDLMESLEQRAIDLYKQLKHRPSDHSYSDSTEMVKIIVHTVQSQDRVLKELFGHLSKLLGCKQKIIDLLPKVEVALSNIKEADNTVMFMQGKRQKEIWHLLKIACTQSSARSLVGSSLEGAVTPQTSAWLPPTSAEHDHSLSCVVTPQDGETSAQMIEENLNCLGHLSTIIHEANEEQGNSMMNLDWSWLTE

[7] = target: T2, Inhibitor of nuclear factor kappa-B kinase subunit alpha (Homo sapiens); conditions: at 1 µM
[8] = target: T3, Inhibitor of nuclear factor kappa-B kinase subunit beta (Homo sapiens) (UniProt O14920); conditions: at 0.1 µM
T3 sequence (whole entry): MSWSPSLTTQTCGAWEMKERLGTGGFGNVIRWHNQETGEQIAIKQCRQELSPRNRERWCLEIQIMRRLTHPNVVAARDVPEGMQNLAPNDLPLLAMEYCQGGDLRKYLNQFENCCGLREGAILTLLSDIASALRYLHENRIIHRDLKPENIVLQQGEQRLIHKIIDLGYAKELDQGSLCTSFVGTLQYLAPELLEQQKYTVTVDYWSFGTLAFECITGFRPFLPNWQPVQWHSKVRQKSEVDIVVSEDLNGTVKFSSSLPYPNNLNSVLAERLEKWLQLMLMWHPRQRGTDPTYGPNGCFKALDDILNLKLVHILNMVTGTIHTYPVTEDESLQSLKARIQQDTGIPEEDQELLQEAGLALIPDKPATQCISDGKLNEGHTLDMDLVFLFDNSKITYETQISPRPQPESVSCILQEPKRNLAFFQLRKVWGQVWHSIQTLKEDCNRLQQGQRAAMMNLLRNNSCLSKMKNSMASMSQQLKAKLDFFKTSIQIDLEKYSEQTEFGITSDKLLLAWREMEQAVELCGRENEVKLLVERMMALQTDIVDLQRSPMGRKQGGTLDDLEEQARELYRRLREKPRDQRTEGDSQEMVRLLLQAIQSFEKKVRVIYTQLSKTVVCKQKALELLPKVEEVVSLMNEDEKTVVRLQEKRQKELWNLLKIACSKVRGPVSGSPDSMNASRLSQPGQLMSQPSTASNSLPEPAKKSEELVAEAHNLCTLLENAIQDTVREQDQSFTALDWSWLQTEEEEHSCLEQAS

[9] = target: T3, Inhibitor of nuclear factor kappa-B kinase subunit beta (Homo sapiens); conditions: at 1 µM
[10] = target: T4, Inhibitor of nuclear factor kappa-B kinase subunit epsilon (Homo sapiens) (UniProt Q14164); conditions: at 0.1 µM;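 note: mean inhibition of IKKε reported, from the GSK PKIS dataset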
T4 sequence (whole entry): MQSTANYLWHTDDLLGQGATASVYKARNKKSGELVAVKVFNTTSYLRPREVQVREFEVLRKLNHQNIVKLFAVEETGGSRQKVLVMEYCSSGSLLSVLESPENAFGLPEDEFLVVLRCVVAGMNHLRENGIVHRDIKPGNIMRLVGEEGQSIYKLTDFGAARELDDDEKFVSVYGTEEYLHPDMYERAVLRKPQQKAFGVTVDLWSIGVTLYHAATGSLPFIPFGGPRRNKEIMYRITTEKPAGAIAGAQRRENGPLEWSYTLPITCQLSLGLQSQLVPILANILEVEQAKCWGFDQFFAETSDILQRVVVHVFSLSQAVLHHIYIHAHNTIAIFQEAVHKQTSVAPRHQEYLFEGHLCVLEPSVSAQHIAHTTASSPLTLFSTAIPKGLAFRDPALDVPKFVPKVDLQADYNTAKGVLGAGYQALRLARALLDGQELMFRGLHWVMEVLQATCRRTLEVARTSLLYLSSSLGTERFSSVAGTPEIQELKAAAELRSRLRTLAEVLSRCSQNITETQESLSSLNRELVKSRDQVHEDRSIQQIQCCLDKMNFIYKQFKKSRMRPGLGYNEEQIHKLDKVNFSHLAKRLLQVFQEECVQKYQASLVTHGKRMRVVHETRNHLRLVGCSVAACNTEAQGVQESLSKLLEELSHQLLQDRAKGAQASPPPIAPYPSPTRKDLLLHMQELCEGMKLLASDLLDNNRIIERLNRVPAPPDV

Chain of Sphingosine kinase 1 (Homo sapiens) (Q9NYA1 whole entry): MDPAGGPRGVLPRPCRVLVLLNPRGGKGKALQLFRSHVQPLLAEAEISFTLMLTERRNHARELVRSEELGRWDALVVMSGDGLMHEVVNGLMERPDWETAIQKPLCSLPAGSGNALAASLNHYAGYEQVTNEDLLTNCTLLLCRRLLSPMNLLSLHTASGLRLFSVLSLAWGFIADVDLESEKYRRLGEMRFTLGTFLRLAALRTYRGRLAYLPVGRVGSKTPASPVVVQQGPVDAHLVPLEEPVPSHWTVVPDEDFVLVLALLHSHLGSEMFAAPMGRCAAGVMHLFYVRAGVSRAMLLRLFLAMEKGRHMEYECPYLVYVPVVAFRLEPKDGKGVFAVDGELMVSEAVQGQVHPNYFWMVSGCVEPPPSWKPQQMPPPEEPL
Chain of Casein kinase II subunit alpha (Homo sapiens) (P68400 whole entry, looked up): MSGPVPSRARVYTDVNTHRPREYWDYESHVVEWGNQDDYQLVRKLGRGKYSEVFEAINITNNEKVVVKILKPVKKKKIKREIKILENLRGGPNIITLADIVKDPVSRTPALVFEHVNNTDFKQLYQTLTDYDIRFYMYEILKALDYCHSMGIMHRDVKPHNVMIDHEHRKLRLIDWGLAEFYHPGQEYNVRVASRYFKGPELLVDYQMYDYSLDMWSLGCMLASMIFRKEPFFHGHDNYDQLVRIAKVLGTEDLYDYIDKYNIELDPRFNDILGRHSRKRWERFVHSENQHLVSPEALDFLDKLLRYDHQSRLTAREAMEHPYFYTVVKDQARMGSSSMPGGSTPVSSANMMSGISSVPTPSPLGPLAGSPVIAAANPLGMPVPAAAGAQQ

| Structure (SMILES) | inhibition [1] | inhibition [2] | inhibition [3] | inhibition [4] | inhibition [5] | inhibition [6] | inhibition [7] | inhibition [8] | inhibition [9] | inhibition [10] |
| --- | --- | --- | --- | --- | --- | --- | --- | --- | --- | --- |
| OCCCNc1nccc(-c2c(-c3ccc(F)cc3)nn3cc(C(F)(F)F)ccc23)n1 | -0.86% | 1.62% | -1.3% | 1.23% | 6.41% | -2.66% | 1.51% | 1.75% | -0.39% | 0.9% |
| COc1ccccc1-c1cc(/C=C2\C(=O)Nc3ncc(Br)cc32)cc(Br)c1O | -2.44% | 2.31% | 0.1% | 1.59% | 3.83% | 0.19% | 0.71% | 5.58% | -0.48% | 10.9% |
| CCCNc1cccc(-n2ncc3c(N/N=C/c4ccncc4)ncnc32)c1 | -3.91% | -0.44% | 1.31% | 1.7% | 14.1% | 5.25% | 0.68% | 0.62% | 3.19% | 5.27% |
| COc1cc(N2CCN(C(C)C)CC2)ccc1Nc1nc(Nc2cccc3ncccc23)c2cc[nH]c2n1 | -2% | 0% | -0.78% | 1.04% | 1.8% | 4.1% | -3.72% | 1.05% | -2.01% | -1.3% |
| COc1cc(Nc2ncc(-c3ccccc3)o2)cc(OC)c1 | 2.45% | -0.24% | -0.57% | 3.79% | 3.91% | 2.7% | 4.19% | 4.63% | 7.8% | 12.6% |
| COc1ccc(-c2nn3ncccc3c2-c2ccnc(Nc3ccc(F)c(F)c3)n2)cc1 | -4.19% | 5.2% | 0% | 5.76% | 10.5% | 3.55% | 8.81% | 4.66% | 5.58% | 9.89% |
| O=C(O[C@H]1CN[C@H](C#Cc2cc3ncnc(Nc4ccc(OCc5cccc(F)c5)c(Cl)c4)c3s2)C1)N1CCOCC1 | -2.17% | 0.46% | -2.18% | 4.85% | 11.5% | 6.35% | 6.72% | 8.43% | 11.1% | 8.36% |
| CC1=C(C(=O)Nc2ccc3[nH]nc(C)c3c2)C(c2ccc(C(F)(F)F)cc2)CC(=O)N1 (stereo not given) | -1.2% | -0.06% | -2.04% | 1.79% | 2.97% | 3.27% | -5.37% | 2.18% | 0.69% | 0.85% |
| COc1cc(N2CCN(C(C)C)CC2)ccc1Nc1nc(Nc2cccc(F)c2C(=O)O)c2cc[nH]c2n1 | -1.68% | -0.64% | -0.33% | 6.3% | 22.4% | 4.18% | 3.93% | 6.66% | 8.91% | 5.22% |
| COc1ccc2ncn(-c3cc(O[C@H](C)c4ccccc4C(F)(F)F)c(C(N)=O)s3)c2c1 | 2.4% | -0.06% | -2.97% | -0.88% | 5.02% | 3.24% | -5.63% | -5.7% | 1.93% | -0.98% |
| COC(=O)Nc1nc2cc(Oc3ccc(NC(=O)Nc4ccccc4)cc3)ccc2[nH]1 | 3.1% | -0.28% | 0.5% | 1.57% | 7.67% | 10.9% | 8.6% | 4.21% | 5.49% | 5.85% |
| Cc1cc(O)cc(C)c1/C=C/c1cncc(C(=O)OC(C)(C)C)c1 | -1.82% | 0.51% | 0% | 4.48% | 7.86% | 2.35% | 1.81% | 2.36% | 2.32% | 4.19% |
| Nc1ncnc2occ(-c3ccc(NC(=O)Nc4cc(C(F)(F)F)ccc4F)cc3)c12 | -0.65% and 1.59% | -1.33% and 0% | 11.6% and 0% | 2.39% and -3.9% | 6.35% and 0.16% | 5.79% and 7.04% | 6.73% and 11.3% | 1.45% and -2.16% | 2.13% and 1.62% | 1.57% and 0.44% |
| CN(c1ccc(NC(=O)NCCN2CCOCC2)cc1)c1ccnc(Nc2ccc(CS(C)(=O)=O)cc2)n1 | 7.75% | 0.36% | 0.38% | 5.71% | 11.9% | 10.9% | 8% | 3.48% | 3.83% | 3.55% |
| CS(=O)(=O)Nc1ccc(-c2cc(-c3ccccc3)cc(C(N)=O)c2N)cc1 | 2.51% | -0.04% | -0.67% | 0.89% | 2.26% | 1.46% | 4.19% | 6.82% | 27.4% | 0.29% |
| COc1cccc(-n2ncc3c(N/N=C/c4ccc(C(=O)NCCN(C)C)cc4)ncnc32)c1 | 0.56% | 0.23% | 1.39% | 31% | 62.2% | 1.29% | 4.43% | 1.09% | 0.86% | -1.79% |
